Screening data (PubChem BioAssay)
KCNQ2 inh: rat KCNQ2 potassium channel inhibitors, primary screen, cell-based, CHO-K1, FluxOR thallium flux, B-score | B-score at 10 µM | 20 min; hits give low values | actives 1.1% (n = 310,000);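 active = fluorescence ratio B-score at most minus 3 library SDs, with starting brightness B-score within 2 library SDs, cut at about -5.5 in these data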
Target sequence (O88943 whole entry, looked up): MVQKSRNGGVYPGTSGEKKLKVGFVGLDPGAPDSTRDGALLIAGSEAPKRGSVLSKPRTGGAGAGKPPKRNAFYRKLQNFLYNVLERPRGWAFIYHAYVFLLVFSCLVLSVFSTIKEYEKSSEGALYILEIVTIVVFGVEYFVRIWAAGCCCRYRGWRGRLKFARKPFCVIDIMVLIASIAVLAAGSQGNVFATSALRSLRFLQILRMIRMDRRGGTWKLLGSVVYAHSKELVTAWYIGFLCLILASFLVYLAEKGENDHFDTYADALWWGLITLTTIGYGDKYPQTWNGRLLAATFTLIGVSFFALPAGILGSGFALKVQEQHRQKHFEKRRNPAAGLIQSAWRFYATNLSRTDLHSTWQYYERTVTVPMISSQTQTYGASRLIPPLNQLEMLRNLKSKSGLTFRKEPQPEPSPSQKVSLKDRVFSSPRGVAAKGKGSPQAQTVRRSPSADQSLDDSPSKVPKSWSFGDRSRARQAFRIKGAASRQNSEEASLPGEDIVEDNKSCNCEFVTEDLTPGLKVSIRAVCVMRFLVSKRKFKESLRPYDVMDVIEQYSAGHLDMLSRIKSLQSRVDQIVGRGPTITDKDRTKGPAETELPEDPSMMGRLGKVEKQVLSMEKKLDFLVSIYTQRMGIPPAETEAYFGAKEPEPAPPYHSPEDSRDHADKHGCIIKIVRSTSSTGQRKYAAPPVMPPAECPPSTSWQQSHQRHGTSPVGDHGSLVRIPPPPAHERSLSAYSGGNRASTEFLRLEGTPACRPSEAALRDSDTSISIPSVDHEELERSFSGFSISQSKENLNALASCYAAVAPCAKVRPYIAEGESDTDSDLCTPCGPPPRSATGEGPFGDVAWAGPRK
KCNQ2 enhance: potentiators of rat KCNQ2 potassium channel; Potassium voltage-gated channel subfamily KQT member 2 (Rattus norvegicus), O88943; B-score at 10 µM; CHO-K1 KCNQ2, FluxOR thallium flux fluorescence; hits give high values; actives 0.54% (n = 310,000); AID 2239, 2010;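 active = fluorescence ratio B-score at least 3 SD of library B-scores, with initial fluorescence B-score within 3 of them, cut at about 5.3 in these data; same plate scores as AID 2156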;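 also: B-score of peak minus minimum over baseline fluorescence ratio after K+ and Tl+ stimulus; positive B-score means potentiation of KCNQ2 with more thallium influx and brighter signal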
A number is an active result; 0 = inactive; - = no result shown. An excerpt weighted towards active compounds, which were near 1.6% of everything screened.

SMILES | KCNQ2 inh | KCNQ2 enhance
CCCCN1C(=O)C2Cc3c([nH]c4ccccc34)CN2C1=S (stereo not given) | -5.6 | 0
CSc1ccc(S(=O)(=O)NCc2ccccc2C)cc1 | -6.1 | 0
Cc1ccc(N2CC(C(=O)OCc3nc(N)nc(Nc4ccccc4C)n3)CC2=O)cc1 (stereo not given) | 0 | 0
O=C(c1ccccc1)N1CCC(CC2CC(c3cccc(Br)c3)=NO2)(C(=O)NCC2CCCCC2)CC1 (stereo not given) | 0 | -
COc1ccc(CCNC(=S)Nc2cccc3ccccc23)cc1 | 0 | -
CCCc1ccc(-c2cc(NC(=O)CSc3nnc(N)s3)n(-c3ccccc3)n2)cc1 | 0 | 0
CC(C)CN(C(=O)CSc1nnnn1-c1ccccc1)c1c(N)n(CC(C)C)c(=O)[nH]c1=O | 0 | -
C#CCCOC(=O)Nc1ccccc1 | 0 | 0
O=C(NC(=S)Nc1nc2ccccc2s1)c1cccs1 | 0 | 6.8
COc1ccc(C(C)=O)cc1CSc1nc2ccccc2c(=O)n1-c1cccc(C)c1 | -6.7 | 0
COc1cccc(-c2nn(-c3ccccc3)cc2C(=O)O)c1 | 0 | 0
COc1ccccc1C(=O)Nc1ccc(-c2nnn(CC(=O)NCc3ccco3)n2)cc1 | 0 | 0
CCC(=O)N1CCN(c2ccccc2NC(=O)c2cccc(C)c2)CC1 | 0 | -
C=CCC1(N(C(C)=O)c2ccccc2)CCCCC1 | 0 | -
O=C(Nc1ccon1)c1ccc(S(=O)(=O)N2CCOCC2)cc1 | 0 | 0
O=C(CSc1ncn[nH]1)N1N=C2/C(=C/c3ccccc3)CCCC2C1c1ccccc1 (stereo not given) | -5.7 | 0
CC(NC(=O)CCCCCCN1C(=O)c2ccccc2C1=O)c1ccc2c(c1)CCCC2 (stereo not given) | 0 | 5.32
CN1CCN(/N=C/c2ccc(-c3ccccc3)cc2)CC1 | 0 | -
O=C(COC(=O)c1ccccc1NCCO)Nc1cccc(S(=O)(=O)NC2=NCCCCC2)c1 | 0 | 0
CC(C)(C)c1ccc(C(=O)NC(=S)Nc2nc3c(s2)CCCC3)cc1 | 0 | 8.46
O=S(=O)(NCC(c1ccc2c(c1)OCO2)N1CCN(c2ccccc2)CC1)c1ccccc1 (stereo not given) | 0 | -
COCCN1C(=O)/C(=C/c2ccc(Oc3ccc([N+](=O)[O-])cn3)c(OC)c2)SC1=Nc1ccccc1 | -6.9 | 0
Cc1nn(-c2ccccc2Cl)c(Cl)c1/C=N/Nc1cccc(C(=O)O)c1 | 0 | 0
Cc1ccc(S(=O)(=O)N2CCC(NC(=O)c3cccnc3)CC2)cc1Cl | 0 | -
CCOC(=O)/C(C(=O)Nc1ccc(Br)cc1)=C1/NC(C)(C)Cc2ccccc21 | 0 | -
SMILES | KCNQ2 inh | KCNQ2 enhance
C=CCN1C(=O)C2(OCCO2)c2cc(C)ccc21 | 0 | 0
CCOC(=O)CNc1c(-c2ccc(O)cc2)nc2ccc(Cl)cn12 | -5.7 | 0
Cc1nn(CCO)c2nc(-c3cccs3)cc(C(F)(F)F)c12 | 0 | 5.75
O=S(=O)(c1ccccc1)C(/C=N\O)/C=C/c1ccccc1 (stereo not given) | -6.3 | 0
COc1ccc(C(=O)N(CCc2ccccc2)Cc2cccs2)c(OC)c1 | 0 | -
COc1ccc(/C=N/NC(=O)c2cc3c(ccc4ccccc43)o2)c(OC)c1 | -6.31 | 0
O=C(CSc1nnc(COc2ccc(Cl)cc2)o1)N1c2ccccc2CCc2ccccc21 | -9.4 | 0
CCN(CC)S(=O)(=O)c1cccc(-n2c(O)c(C=Nc3ccccc3C(=O)O)c3ccccc3c2=O)c1 | 0 | -
O=C(NCCc1ccccn1)c1nc(Cn2cc(Br)cn2)no1 | 0 | -
Cc1oc2ccc(OCc3ccc(F)cc3Cl)cc2c1C(=O)O | 0 | 7
Cc1ccc(Cl)cc1N1CCN(C(=O)c2ccc3c(c2)CCN3S(C)(=O)=O)CC1 | 0 | -
COc1ccccc1C(O)(C(=O)NN(C)c1ccccc1)c1ccccc1OC | 0 | 0
COc1ccc(C)cc1NC(=O)C1CCN(S(C)(=O)=O)CC1 | 0 | -
Cc1ccc(C)c(OCc2cc(C(=O)N3C[C@@H](C)O[C@@H](C)C3)no2)c1 | 0 | 0
COc1ccc(C(NC(=O)C2CCCCC2)c2c(O)ccc3ccccc23)cc1 (stereo not given) | 0 | -
Cc1noc(C)c1CSCC(=O)Nc1nc2ccc(S(C)(=O)=O)cc2s1 | 0 | 0
CCc1ccc(CN(C)C(C)C(=O)NCc2ccccc2)cc1 (stereo not given) | 0 | -
CCOc1ccc(C2C(C(C)=O)=C(O)C(=O)N2CCc2c[nH]c3ccccc23)cc1 (stereo not given) | 0 | 0
CCN(CC)S(=O)(=O)c1cccc(C(=O)NC(C)C(c2cccs2)N2CCCC2)c1 (stereo not given) | 0 | -
CS(=O)(=O)N(CC(=O)Nc1ccc(Br)cc1)C1CCCCC1 | 0 | -
CCc1ccccc1Nc1cc(C(=O)NCc2ccccn2)c2ccccc2n1 | -5.9 | 0
O=CN1CCN(C(=O)CC(c2ccccc2)c2cc(Br)ccc2O)CC1 (stereo not given) | 0 | 0
CCOC(=O)c1ccc(NS(=O)(=O)c2c(C)nc3sccn3c2=O)cc1 | 0 | -
CC(C)(C)c1ccc(S(=O)(=O)/N=C2\C=C(NS(=O)(=O)c3ccccc3)C(=O)c3ccccc32)cc1 | -6.1 | 0
O=C(Nc1ccccc1C(=O)Nc1ccncc1)c1ccccc1 | 0 | 0
SMILES | KCNQ2 inh | KCNQ2 enhance
CCC(C)(C)n1nnnc1C(c1cc2cccc(C)c2[nH]c1=O)N1CCCC1 (stereo not given) | 0 | -
O/N=C(/CCc1ccccc1)c1ccc2c(c1)OCCO2 | -5.9 | 0
CCC1CCCCN1CCCNC(=O)CN1C(=O)COc2ccccc21 (stereo not given) | 0 | 0
Cc1noc(C)c1COc1ccc(C(=O)OCC(=O)NCc2ccccc2Cl)cc1 | -6.49 | 0
CCN(c1ccccc1)S(=O)(=O)c1ccc2ccccc2c1 | 0 | -
CCOc1ccc(N2C(=O)C3ON(C)C(c4ccc([N+](=O)[O-])cc4)C3C2=O)cc1 (stereo not given) | 0 | 0
CCOC(=O)C1CCN(C(=O)C2CCN(S(=O)(=O)N3CCC4(CC3)OCCO4)CC2)CC1 | 0 | 0
COc1ccc(OC)c(NC(=S)N2CCC(C(O)(c3ccccc3)c3ccccc3)CC2)c1 | 0 | 5.89
C=CCC1C=C(C)CC(CC=C)N1 (stereo not given) | 0 | 0
CCC(Oc1ccccc1)C(=O)Nc1ccccc1N1CCCC1 (stereo not given) | 0 | -
O=C(c1ccncc1)N(c1ccc2oc3c(c2c1)CCCC3)S(=O)(=O)c1cccc([N+](=O)[O-])c1 | 0 | -
COCCCn1c(SCC(=O)NC(C)(C)C)nnc1-c1cccs1 | 0 | 0
CCN(CC(=O)NCc1cccs1)C(=O)c1ccc(-c2cccc(C(F)(F)F)c2)o1 | -7.64 | 0
Cc1ccccc1NC(=O)c1c(C)nc(SCC(=O)OCc2ccccc2)c(C#N)c1-c1ccc(F)cc1 | -7 | 0
COc1ccccc1NC(=O)C(C)OC(=O)Cc1n[nH]c(=O)c2ccccc12 (stereo not given) | 0 | 0
COc1ccc(-c2noc(CSc3nc4ccccc4c(=O)n3-c3ccc(C)cc3)n2)cc1 | -5.7 | 0
Cc1cc(Oc2ccccc2)nc(SCC(=O)Nc2ccccc2)n1 | 0 | -
CN1CCN(C2=C(Cl)C(=O)C(c3cnc(N4CCCCC4)s3)=C(Cl)C2=O)CC1 | -9 | 0
O=C(NCCOc1ccc(Cl)cc1)c1ccc2ccccc2n1 | -6.3 | 0
COc1ccccc1N1CCN(Cc2nc(N)nc(Nc3ccc(C)c(Cl)c3)n2)CC1 | 0 | 8.9
O=C(CN1C(=O)CC(c2ccccc2)=Nc2ccccc21)NCc1ccccc1 | -5.57 | 0
COc1ccc(N2C(=O)CSC23C(=O)N2CCCc4cccc3c42)cc1 (stereo not given) | 0 | 0
Cc1cccc(/C=C2\Sc3ccc(C(=O)N4CCCCC4)cc3N(C)C2=O)c1 | 0 | -
O=C(N/C(=C\c1ccco1)C(=O)N1CCOCC1)c1ccc([N+](=O)[O-])cc1 | 0 | 0
CCC(C)(C)NC(=O)CN(C(=O)CNS(=O)(=O)c1ccc(F)cc1)c1ccc2c(c1)OCCO2 | 0 | 0
